# A selection: hits, their analogues and other compounds. The true share with any hit is near 1.3%.
# EPAC2 antag = EPAC2 (human) antagonism; Q8WZA2; EPAC2 GEF exchange of Rap1B-BODIPY-GDP, fluorescence; hit rate 0.18% among 360,000; Potency, µM (titrated, usually from 114 µM), inactives show top-dose activity, negative = inhibition, most hits filed as inhibitors; also: % is scaled to controls: 0 for no effect and ±100 for the full control effect; nearly all actives have a fitted effect of over 45% in size
# EPAC1 agonist = activates human EPAC1 exchange factor. O95398. EPAC1 agonist qHTS, biochemical assay; response scale: 100% = response to 6.5 mM cAMP. Potency, µM (titrated, usually from 154 µM), inactives show at the top dose activation, usual class: activators. hit rate 0.073% among 360,000. AID 720707; also: nearly all actives have a fitted effect of over 60% in size
# Target sequence (O95398 whole entry, looked up): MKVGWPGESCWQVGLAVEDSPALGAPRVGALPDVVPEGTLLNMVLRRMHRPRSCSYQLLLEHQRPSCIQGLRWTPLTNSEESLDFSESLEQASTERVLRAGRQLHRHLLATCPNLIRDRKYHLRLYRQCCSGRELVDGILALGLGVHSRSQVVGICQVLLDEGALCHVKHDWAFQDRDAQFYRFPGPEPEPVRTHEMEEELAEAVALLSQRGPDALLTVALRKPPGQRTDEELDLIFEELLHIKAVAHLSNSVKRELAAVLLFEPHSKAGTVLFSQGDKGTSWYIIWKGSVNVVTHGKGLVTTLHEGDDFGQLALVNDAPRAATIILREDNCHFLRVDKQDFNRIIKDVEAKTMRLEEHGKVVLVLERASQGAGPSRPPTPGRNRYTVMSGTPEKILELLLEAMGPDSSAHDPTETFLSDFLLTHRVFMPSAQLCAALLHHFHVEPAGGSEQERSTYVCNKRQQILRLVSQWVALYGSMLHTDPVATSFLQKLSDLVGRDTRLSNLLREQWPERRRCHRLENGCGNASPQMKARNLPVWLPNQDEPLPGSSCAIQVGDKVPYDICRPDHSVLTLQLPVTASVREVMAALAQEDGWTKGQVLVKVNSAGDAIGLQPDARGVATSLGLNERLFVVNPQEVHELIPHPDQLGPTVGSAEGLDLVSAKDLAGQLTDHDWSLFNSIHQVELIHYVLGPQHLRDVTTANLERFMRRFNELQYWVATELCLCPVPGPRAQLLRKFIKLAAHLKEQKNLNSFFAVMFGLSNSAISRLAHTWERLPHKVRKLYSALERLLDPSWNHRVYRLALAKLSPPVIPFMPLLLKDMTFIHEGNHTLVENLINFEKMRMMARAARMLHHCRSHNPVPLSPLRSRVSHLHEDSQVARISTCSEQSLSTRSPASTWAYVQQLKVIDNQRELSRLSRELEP
#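 Fluorescent GDP-exchange assay: 100 nM EPAC1 with 250 nM Rap1B preloaded with BODIPY-GDP and 50 uM GDP; compounds tested as concentration series, 5 min at room temperature, then read every 5 min for 30 min (ex 480/em 540 nm); normalized to 6.5 mM cAMP.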
# EPAC2 ag = agonists of human EPAC2 (RAPGEF4); Q8WZA2; EPAC2 activation, biochemical qHTS; response scale: 100% = 6.5 mM cAMP response; Potency, µM (top dose mostly 154 µM), without a hit: top-dose activation, hits mostly activators; hit rate 0.079% among 360,000; also: nearly all actives have a fitted effect of over 50% in size
#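 EPAC2 (100 nM) mixed with Rap1B loaded with BODIPY-GDP (250 nM) plus 50 uM unlabeled GDP; compounds pinned in, 5 min RT, then read every 5 min for 30 min (ex 480, em 540 nm). Normalized to cAMP control.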
# RGS4 inh = blocks human RGS4-accelerated GTP hydrolysis | AID 504845 | P49798 | Transcreener GDP fluorescence polarization, RGS4-accelerated GTP hydrolysis | hit rate 0.039% among 390,000 | Potency, µM (titrated, usually from 114 µM), inactives show at the top dose activity change, negative = inhibition, most hits filed as inhibitors; also: % is scaled to controls: 0 for no effect and ±100 for the full control effect; nearly all actives have a fitted effect of over 75% in size
#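 MLSMR compounds (23 nl, pin-transferred) preincubated 10 min at room temperature with a 500nM (2x) first reagent, then RGS4 at 900nM (2x) plus Transcreener GDP mix added; fluorescence polarization (620/688 nm) read before and after 90 min at 30 °C.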
# BRCA1 expr act = activators of BRCA1 expression. hit rate 1.1% among 380,000. MCF7-BRCA1-FFLuc reporter, luminescence, 48 h; response scale: scaled: vehicle 0%, 10 µM genistein 100%. Potency, µM (titrated, usually from 46.1 µM), inactives show at the highest dose activation, hits mostly activators. AID 624202; also: nearly all actives have a fitted effect of over 80% in size
#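 MCF7-BRCA1-FFLuc, 2000 cells/well; 2 h attach, 37 °C/5% CO2; compound 48 h; luciferase substrate 15 min; luminescence end-point. Norm. to genistein 10 microM max activation and DMSO; concentration-response curves fitted.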
# EPAC1 antag = EPAC1 (human) antagonism; O95398; EPAC1 GEF assay, Rap1b-BODIPY-GDP exchange fluorescence; Potency, µM (highest dose often 115 µM), for inactives: top-dose activity change, negative = inhibition, usual class: inhibitors; hit rate 0.14% among 360,000; AID 720709;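 also: plate controls were vehicle for no effect and positive control for full effect; nearly all actives have a fitted effect of over 50% in size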
# Numbers without * were called inactive; i = inactive; ? = inconclusive; . = no result given; ! = repeats disagree; [ ] = remark or other dose. Calls follow the shape of the dose curve; as a rule, active = well fitted curve in the direction sought with a large enough effect; inconclusive = small, poorly fitted or top-dose-only effect, or another doubt; inactive = no such curve, though single readings can be large; an effect the other way counts as inactive or inconclusive. Potency is read from the fitted curve at half-maximal effect.
SMILES,EPAC2 antag,EPAC1 agonist,EPAC2 ag,RGS4 inh,BRCA1 expr act,EPAC1 antag
CCN1C(C#N)=C(C#N)N=C(C)CC1(C)C,3%,-1%,-4%,-3%,0%,2%
COc1ccc2cnn(-c3ccc(C)cc3)c(=O)c2c1OC,8%,-9%,13%,-33%,4.5µM*,10%
CCOc1ccc(N=C(/C(C(=O)C(=O)N2CCOCC2)=C(\O)c2ccccc2)c2ccccc2)cc1,6%,0%,-14%,-17%,7.9µM*,-13%
O=C(Cc1ccccc1)Nc1ccc(NC(=O)c2ccco2)nc1,-2%,-2%,2%,38%,5.6µM*,-2%
O=C(O)c1ccc(N/N=C/c2cc3ccccc3nc2Cl)cc1,-29%,-6%,9%,1%,29%,-9%
COc1ccc(-c2ccc(NC(=O)c3ccc(Br)o3)cc2)nn1,7%,0%,4%,-11%,4µM*,-19%
N#CC(C(=O)Nc1ccccc1)=C1Nc2ccccc2N1,7%,4%,-12%,-19%[56.9 µM],3%,-5%
O=C(CN1C(=O)CCSc2ccc(S(=O)(=O)N3CCCC3)cc21)Nc1cccc(Cl)c1,.,.,.,-10%,.,.
Cc1nc2sc(C(c3ccc(Br)cc3)N3CC(C)OC(C)C3)c(O)n2n1 (configuration not stated),-7%,-3%,6%,21%,11%,3%
C(=N\Nc1nc2ccccc2[nH]1)/c1ccc2c(c1)OCO2,4%,-3%,-2%,9%,13µM*,-8%
O=c1c(-c2ccc(F)cc2)coc2cc(O)ccc12,9%,3%,4%,-2%,11µM*,13%
c1ccc(-c2cnn3c(-c4ccccc4)c(-c4ccccc4)nc3n2)cc1,i,13µM*,89µM*,5%,-33%,65%
CN1/C(=C/C=C(C#N)C#N)C(C)(C)c2ccccc21,228%,9%,112µM*,-2%,2%,-1%
O=[N+]([O-])c1ccc(COn2nnc3ccccc32)cc1,-1%,-3%,2%,-14%,20%,-12%
Cc1c(N)ccc(-n2nc3ccccc3n2)c1C,-14%,4%,11%,-5%,11µM*,-5%
Cc1nnc(NC(=O)c2cc3ccccc3o2)s1,-2%,8%,8%,0%,7.1µM*,5%
Cc1ccc(S(=O)(=O)N2CCCCC2)cc1C(=O)NCCC1=CCCCC1,-2%,112µM*,6%,-14%,-19%,-6%
Cn1nc(-c2ccccc2)c(C(O)c2ccc(Cl)cc2)c1Cl (configuration not stated),-8%,8%,-3%,-29%,0%,-2%
COc1ccc2oc(C(=O)N(C)CCOc3ccccc3)c(C)c2c1,-14%,9%,3%,-16%,11µM*,3%
C[C@H](CO)N1C[C@H](C)[C@@H](CN(C)CC2CCCCC2)Oc2c(NS(=O)(=O)c3cn(C)cn3)cccc2C1=O,0%,12%,9%,23%,2%,-6%
O=[N+]([O-])c1ccccc1S(=O)(=O)c1ccccc1,-18%,0%,8%,17%,-3%,7%
Cn1c(=O)n(CCOc2ccc(Cl)cc2Cl)c2ccccc21,-3%,5%,6%,-11%,6%,-7%
Clc1ccc(-n2nnnc2SCc2cn3ccccc3n2)cc1,8%,-15%,-4%,-4%,-9%,-12%
Cc1ccc(O)c(C(=O)/C=C/c2ccc3c(c2)OCCCO3)c1,-7%,13%,16%,-31%,7.1µM*,-25%
Cc1nc2ccccn2c1C(=O)Nc1ccc2c(c1)OCCO2,21%,-3%,1%,1%[11.4 µM],46%,-6%
SMILES,EPAC2 antag,EPAC1 agonist,EPAC2 ag,RGS4 inh,BRCA1 expr act,EPAC1 antag
CN(C)c1ccc(/C=C(\C#N)C(=O)Nc2nc3c(s2)CCN(Cc2ccccc2)C3)cc1,193%,0%,112µM*,-23%,-22%,-3%
COc1ccc(C2NC(=O)NC(C)=C2C(=O)OCc2ccccc2)cc1 (configuration not stated),-20%,3%,7%,-9%,-43%,-2%
COc1ccc(OCCC(=O)OCC(=O)Nc2ccc(S(=O)(=O)N3CCOCC3)cc2)cc1,-7%,-4%,14%,30%,38%,?
O=[N+]([O-])c1nccn1CC(O)CO (configuration not stated),9%,-5%,8%,.,14%,2%
Clc1ccccc1-c1nc(-c2ccncc2)no1,0%,2%,0%,-19%[56.9 µM],1.8µM*!,10%
CC(=O)Nc1ccc(NC(=O)CSc2nnc(C3CC3)n2C)cc1,14%,-3%,2%,-33%,0%,13%
CC(=O)Nc1ccccc1OCc1nnc(-c2ccccc2Cl)o1,14%,-7%,0%,6%,15%,-4%
Cc1ccc(NC(=O)c2ccc(OC(=O)CCN3C(=O)c4ccccc4C3=O)cc2)cc1,14%,-2%,2%,-19%,7.1µM*,5%
Cn1cc([N+](=O)[O-])c(C(=O)Nc2ccc3nc(-c4ccccc4)[nH]c3c2)n1,4%,8%,-11%,-20%,4µM*,-4%
O=c1[nH]cnc2sc(-c3ccccc3)cc12,2%,9%,5%,-1%,13µM*,-3%
Cc1ccc(-n2ncc3c(SCc4ccccc4)ncnc32)cc1,-16%,9%,12%,6%,4.5µM*,-5%
Cc1ccc(C(=O)CC(=O)c2ccccc2)cc1,1%,7%,10%,17%,5µM*,-12%
Cc1ccc(C(=O)NN=CC(=O)c2ccccc2)c(C)c1,1%,7%,8%,23%,?,-10%
COc1ccc(OC)c(-c2nnc3n2N=C(c2ccc(OC)c(OC4CCCC4)c2)CS3)c1,-3%,6%,13%,-38%,-75%,-15%
CN1OC[C@@H]2CN[C@H](c3ccc(-c4cccc(F)c4)cc3)C[C@@H]21,9%,0%,-3%,.,11µM*,13%
Cc1ccccc1Cc1c(C)nc2nc(SCC(=O)NC(C)c3ccccc3)nn2c1C (configuration not stated),.,.,.,-20%,.,.
CCOc1ccccc1Oc1coc2cc(O)ccc2c1=O,9%,0%,5%,-16%,24%,-6%
O=c1[nH][nH]c2c(N=Cc3ccccc3O)ccc(F)c12,4%,3%,-1%,?,-1%,40µM*
Cc1cc(=O)oc2c(C)c(OC(C)C(=O)NCC3CCC(C(=O)O)CC3)ccc12 (configuration not stated),10%,-1%,8%,-9%,11%,12%
CCOC(=O)C1(CC2CCCCO2)CCN(Cc2nccn2-c2cccc(C)c2)CC1 (configuration not stated),-11%,0%,2%,-1%,-19%,-8%
O=C1CSC(c2ccc(Cl)cc2Cl)N1c1ccccn1 (configuration not stated),18µM*,10%,23%,15%[11.4 µM],-5%,-14%
O=C(CN(CC1CCCO1)C(=O)CNS(=O)(=O)c1ccc(F)cc1)NCC1CCCO1 (configuration not stated),5%,17%,5%,4%,-34%,6%
Clc1ccc(SCc2cn3ccccc3n2)cc1,-12%,0%,1%,-30%,5.6µM*,9%
C/C(=N\Nc1ccccn1)c1ccc(N2CCOCC2)cc1,-1%,-1%,-7%,-38%,4.5µM*,10%

# Bioassay records from PubChem BioAssay.
